Holding throughout (test): PBM; 200 nM protein, PBS
Conditions in all cases: dsDNA, one strand shown

For assay [1], the target named is HOXA4 (Homo sapiens, UniProt Q00056 201-287, W262R).
The target in assay [2] is HOXA7 (Homo sapiens, UniProt P31268 116-202).
The target in assay [3] is ALX4 (Homo sapiens, UniProt Q9H161 200-286).
The target in assay [4] is PRRX1 (Homo sapiens, UniProt P54821 80-166, F113S).
In assay [5] the target is ALX4 (Homo sapiens, UniProt Q9H161 200-286, Q225E).
In assay [6] the target is HOXA2 (Homo sapiens, UniProt O43364 129-215, R185T).
Assay [7] deals with MSX2 (Homo sapiens, UniProt P35548 130-214, R199I).
For assay [8], the target named is HOXA2 (Homo sapiens, UniProt O43364 129-215, R185K).
Assay [9] has as its target HOXA4 (Homo sapiens, UniProt Q00056 201-287).
For assay [10], the target named is MSX2 (Homo sapiens, UniProt P35548 130-214).
Assay [11] addresses MSX2 (Homo sapiens, UniProt P35548 130-214, F161Y).
The target of assay [12] is VAX1 (Homo sapiens, UniProt Q5SQQ9 86-172, T142I).
Assay [13] concerns the target HOXA7 (Homo sapiens, UniProt P31268 116-202, W177C).
The target of assay [14] is ALX1 (Homo sapiens, UniProt Q15699 118-204).
For assay [15], the target named is HOXA4 (Homo sapiens, UniProt Q00056 201-287, W262F).
In assay [16] the target is PRRX1 (Homo sapiens, UniProt P54821 80-166).
Assay [17] concerns the target VAX1 (Homo sapiens, UniProt Q5SQQ9 86-172, K157R).
Assay [18] addresses T1, VENTX (Homo sapiens, UniProt O95231 78-163, R121Q).
T1 sequence: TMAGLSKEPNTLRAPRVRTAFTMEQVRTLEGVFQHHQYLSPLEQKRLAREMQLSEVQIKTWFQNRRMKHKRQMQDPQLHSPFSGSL

In assay [19] the target is HOXB6 (Homo sapiens, UniProt P17509 132-218, K202E).
Assay [20] concerns the target HOXB6 (Homo sapiens, UniProt P17509 132-218).

VAX1 (Homo sapiens, UniProt Q5SQQ9 86-172, K157R), sequence (Q5SQQ9 86-172 K157R): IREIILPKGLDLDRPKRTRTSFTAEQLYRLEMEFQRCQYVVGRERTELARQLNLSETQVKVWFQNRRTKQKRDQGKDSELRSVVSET
HOXA4 (Homo sapiens, UniProt Q00056 201-287, W262R), sequence (Q00056 201-287 W262R): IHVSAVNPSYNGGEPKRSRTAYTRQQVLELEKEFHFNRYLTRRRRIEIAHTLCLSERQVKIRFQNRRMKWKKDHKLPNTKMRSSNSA
PRRX1 (Homo sapiens, UniProt P54821 80-166), sequence (P54821 80-166): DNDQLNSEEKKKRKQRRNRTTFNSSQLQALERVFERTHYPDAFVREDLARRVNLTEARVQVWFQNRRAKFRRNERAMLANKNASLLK
HOXA4 (Homo sapiens, UniProt Q00056 201-287), sequence (Q00056 201-287): as the sequence (Q00056 201-287 W262R) above, with R62W counted along it
MSX2 (Homo sapiens, UniProt P35548 130-214, F161Y), sequence (P35548 130-214 F161Y): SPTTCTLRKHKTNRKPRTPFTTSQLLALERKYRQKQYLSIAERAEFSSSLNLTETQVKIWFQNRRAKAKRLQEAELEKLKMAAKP
HOXB6 (Homo sapiens, UniProt P17509 132-218, K202E), sequence (P17509 132-218 K202E): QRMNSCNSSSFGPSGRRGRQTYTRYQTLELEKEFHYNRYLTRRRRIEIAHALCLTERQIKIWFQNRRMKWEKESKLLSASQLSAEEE
HOXA2 (Homo sapiens, UniProt O43364 129-215, R185K), sequence (O43364 129-215 R185K): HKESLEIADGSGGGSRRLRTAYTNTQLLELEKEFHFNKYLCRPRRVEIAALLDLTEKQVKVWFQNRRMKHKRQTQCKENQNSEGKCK
ALX4 (Homo sapiens, UniProt Q9H161 200-286, Q225E), sequence (Q9H161 200-286 Q225E): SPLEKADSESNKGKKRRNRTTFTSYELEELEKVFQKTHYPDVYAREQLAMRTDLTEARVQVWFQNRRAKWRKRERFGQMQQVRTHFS
HOXB6 (Homo sapiens, UniProt P17509 132-218), sequence (P17509 132-218): as the sequence (P17509 132-218 K202E) above, with E71K counted along it
MSX2 (Homo sapiens, UniProt P35548 130-214), sequence (P35548 130-214): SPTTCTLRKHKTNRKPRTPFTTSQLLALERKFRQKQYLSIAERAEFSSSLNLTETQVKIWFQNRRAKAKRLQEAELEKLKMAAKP
HOXA4 (Homo sapiens, UniProt Q00056 201-287, W262F), sequence (Q00056 201-287 W262F): as the sequence (Q00056 201-287 W262R) above, with R62F counted along it
ALX1, sequence (Q15699 118-204): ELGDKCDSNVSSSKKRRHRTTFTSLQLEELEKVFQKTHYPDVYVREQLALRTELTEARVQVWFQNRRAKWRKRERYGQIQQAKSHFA
ALX4 (Homo sapiens, UniProt Q9H161 200-286), sequence (Q9H161 200-286): as the sequence (Q9H161 200-286 Q225E) above, with E26Q counted along it
MSX2 (Homo sapiens, UniProt P35548 130-214, R199I), sequence (P35548 130-214 R199I): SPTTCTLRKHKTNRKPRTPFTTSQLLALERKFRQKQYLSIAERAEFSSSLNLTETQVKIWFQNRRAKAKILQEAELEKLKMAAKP
PRRX1 (Homo sapiens, UniProt P54821 80-166, F113S), sequence (P54821 80-166 F113S): as the sequence (P54821 80-166) above, with F34S counted along it
HOXA7 (Homo sapiens, UniProt P31268 116-202, W177C), sequence (P31268 116-202 W177C): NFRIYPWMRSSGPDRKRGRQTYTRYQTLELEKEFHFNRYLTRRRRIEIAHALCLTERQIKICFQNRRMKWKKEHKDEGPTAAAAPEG
HOXA2 (Homo sapiens, UniProt O43364 129-215, R185T), sequence (O43364 129-215 R185T): as the sequence (O43364 129-215 R185K) above, with K57T counted along it
VAX1 (Homo sapiens, UniProt Q5SQQ9 86-172, T142I), sequence (Q5SQQ9 86-172 T142I): as the sequence (Q5SQQ9 86-172 K157R) above, with T57I, R72K counted along it
HOXA7 (Homo sapiens, UniProt P31268 116-202), sequence (P31268 116-202): as the sequence (P31268 116-202 W177C) above, with C62W counted along it

In the case of GTAATTGA, the binding signal in assay [1] is 10.4 upbm affinity estimate (log intensity, higher = more binding, comparable within an allelic series); in assay [2] it was 11.2 upbm affinity estimate (log intensity, higher = more binding, comparable within an allelic series); in assay [3], 13.8 upbm affinity estimate (log intensity, higher = more binding, comparable within an allelic series); in assay [4], 11 upbm affinity estimate (log intensity, higher = more binding, comparable within an allelic series); in assay [5], 12.8 upbm affinity estimate (log intensity, higher = more binding, comparable within an allelic series); in assay [6], 12.5 upbm affinity estimate (log intensity, higher = more binding, comparable within an allelic series). In addition, the binding signal was 12.5 upbm affinity estimate (log intensity, higher = more binding, comparable within an allelic series) in assay [7]; 12.9 upbm affinity estimate (log intensity, higher = more binding, comparable within an allelic series) in assay [8]; 13.5 upbm affinity estimate (log intensity, higher = more binding, comparable within an allelic series) in assay [9]; 13.7 upbm affinity estimate (log intensity, higher = more binding, comparable within an allelic series) in [10]; 13.4 upbm affinity estimate (log intensity, higher = more binding, comparable within an allelic series) in assay [11]; 12.4 upbm affinity estimate (log intensity, higher = more binding, comparable within an allelic series) in assay [12]. Also, the binding signal in assay [13] is 8.88 upbm affinity estimate (log intensity, higher = more binding, comparable within an allelic series); in [14] it was 12.3 upbm affinity estimate (log intensity, higher = more binding, comparable within an allelic series); in assay [15], 11.2 upbm affinity estimate (log intensity, higher = more binding, comparable within an allelic series); in assay [16], 13.3 upbm affinity estimate (log intensity, higher = more binding, comparable within an allelic series); in assay [17], 12.6 upbm affinity estimate (log intensity, higher = more binding, comparable within an allelic series).
As for CAATTACC, the binding signal in [18] was 11.7 upbm affinity estimate (log intensity, higher = more binding, comparable within an allelic series); in assay [2], 11.4 upbm affinity estimate (log intensity, higher = more binding, comparable within an allelic series); in assay [3], 13.9 upbm affinity estimate (log intensity, higher = more binding, comparable within an allelic series); in assay [4], 10.9 upbm affinity estimate (log intensity, higher = more binding, comparable within an allelic series); in assay [19], 9.82 upbm affinity estimate (log intensity, higher = more binding, comparable within an allelic series); in assay [5] it was 12.9 upbm affinity estimate (log intensity, higher = more binding, comparable within an allelic series). Besides, the binding signal in [6] was 12.6 upbm affinity estimate (log intensity, higher = more binding, comparable within an allelic series); in [7], 12.7 upbm affinity estimate (log intensity, higher = more binding, comparable within an allelic series); in assay [8] it was 13.1 upbm affinity estimate (log intensity, higher = more binding, comparable within an allelic series); in assay [10] it was 13.8 upbm affinity estimate (log intensity, higher = more binding, comparable within an allelic series); in [11], 13.5 upbm affinity estimate (log intensity, higher = more binding, comparable within an allelic series); in [12] it was 12.5 upbm affinity estimate (log intensity, higher = more binding, comparable within an allelic series). In addition, the binding signal in [13] is 8.84 upbm affinity estimate (log intensity, higher = more binding, comparable within an allelic series); in assay [14] it was 12.4 upbm affinity estimate (log intensity, higher = more binding, comparable within an allelic series); in assay [16], 13.3 upbm affinity estimate (log intensity, higher = more binding, comparable within an allelic series); in assay [17], 12.5 upbm affinity estimate (log intensity, higher = more binding, comparable within an allelic series); in assay [20], 11.8 upbm affinity estimate (log intensity, higher = more binding, comparable within an allelic series).
As for AATTAGTC, the binding signal is 12.8 upbm affinity estimate (log intensity, higher = more binding, comparable within an allelic series) in assay [5]; 12.3 upbm affinity estimate (log intensity, higher = more binding, comparable within an allelic series) in assay [7]; 13.5 upbm affinity estimate (log intensity, higher = more binding, comparable within an allelic series) in assay [10]; 13 upbm affinity estimate (log intensity, higher = more binding, comparable within an allelic series) in assay [11]; 12.1 upbm affinity estimate (log intensity, higher = more binding, comparable within an allelic series) in assay [14]; 12.3 upbm affinity estimate (log intensity, higher = more binding, comparable within an allelic series) in assay [17].
For the sequence CCCCGGCG, the binding signal in assay [1] is 9.68 upbm affinity estimate (log intensity, higher = more binding, comparable within an allelic series); in assay [19], 9.01 upbm affinity estimate (log intensity, higher = more binding, comparable within an allelic series); in assay [9], 9.89 upbm affinity estimate (log intensity, higher = more binding, comparable within an allelic series); in assay [15], 9.94 upbm affinity estimate (log intensity, higher = more binding, comparable within an allelic series); in assay [20], 9 upbm affinity estimate (log intensity, higher = more binding, comparable within an allelic series).
Consider CAATTAAC, for which the binding signal in assay [18] is 12.2 upbm affinity estimate (log intensity, higher = more binding, comparable within an allelic series); in assay [1], 10.6 upbm affinity estimate (log intensity, higher = more binding, comparable within an allelic series); in [2], 11.5 upbm affinity estimate (log intensity, higher = more binding, comparable within an allelic series); in [3], 14 upbm affinity estimate (log intensity, higher = more binding, comparable within an allelic series); in assay [4], 11.3 upbm affinity estimate (log intensity, higher = more binding, comparable within an allelic series); in assay [19], 9.99 upbm affinity estimate (log intensity, higher = more binding, comparable within an allelic series). For the same sequence, the binding signal in assay [5] is 13.5 upbm affinity estimate (log intensity, higher = more binding, comparable within an allelic series); in [6], 13.1 upbm affinity estimate (log intensity, higher = more binding, comparable within an allelic series); in [7], 13.1 upbm affinity estimate (log intensity, higher = more binding, comparable within an allelic series); in [8], 13.3 upbm affinity estimate (log intensity, higher = more binding, comparable within an allelic series); in [9] it was 13.9 upbm affinity estimate (log intensity, higher = more binding, comparable within an allelic series); in assay [10], 14 upbm affinity estimate (log intensity, higher = more binding, comparable within an allelic series). Also, the binding signal in assay [11] was 13.6 upbm affinity estimate (log intensity, higher = more binding, comparable within an allelic series); in assay [12] it was 12.8 upbm affinity estimate (log intensity, higher = more binding, comparable within an allelic series); in assay [13], 8.75 upbm affinity estimate (log intensity, higher = more binding, comparable within an allelic series); in [14], 12.5 upbm affinity estimate (log intensity, higher = more binding, comparable within an allelic series); in assay [15], 11.6 upbm affinity estimate (log intensity, higher = more binding, comparable within an allelic series); in [16] it was 13.4 upbm affinity estimate (log intensity, higher = more binding, comparable within an allelic series). Further, the binding signal in assay [17] was 13 upbm affinity estimate (log intensity, higher = more binding, comparable within an allelic series); in assay [20], 12 upbm affinity estimate (log intensity, higher = more binding, comparable within an allelic series).

(Values after article PMC11006913.)
